PubChem BioAssay AID2284334 (EPA ToxCast)
Results filed as inconclusive are left out. The source made the active and inactive calls. Rule for the calls: active = hit-call score of the fitted dose curve at least 0.9, where 1 is the maximum; inconclusive = response in the unintended direction; inactive = score below 0.9.

target: human Peroxisome Proliferator-activated Receptor alpha (PPARa), PPARA (gene 5465) (UniProt Q07869); assay: ATG_hPPARa_EcoTox2: Attagene TRANS-FACTORIAL EcoTox-2 HepG2 Assay for human Peroxisome Proliferator-activated Receptor alpha (PPARa)
Sequence (Q07869 whole entry, looked up): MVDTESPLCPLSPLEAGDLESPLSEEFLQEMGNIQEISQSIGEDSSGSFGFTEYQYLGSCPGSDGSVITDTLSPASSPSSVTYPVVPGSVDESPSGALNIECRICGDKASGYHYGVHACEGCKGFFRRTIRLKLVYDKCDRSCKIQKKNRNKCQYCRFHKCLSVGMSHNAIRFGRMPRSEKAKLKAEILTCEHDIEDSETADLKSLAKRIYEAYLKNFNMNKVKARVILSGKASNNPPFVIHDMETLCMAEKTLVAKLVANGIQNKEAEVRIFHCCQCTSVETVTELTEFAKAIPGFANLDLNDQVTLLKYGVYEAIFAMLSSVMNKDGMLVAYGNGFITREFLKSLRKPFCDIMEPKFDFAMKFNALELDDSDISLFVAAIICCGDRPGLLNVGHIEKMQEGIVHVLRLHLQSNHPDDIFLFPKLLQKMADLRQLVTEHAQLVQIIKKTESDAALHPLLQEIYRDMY
Protocol: ATG_EcoTox2 is a cell-based, multiplexed assay created by modifying the existing Attagene TRANS-FACTORIAL system to include a panel of nuclear receptors from some or all the following species: human (Homo sapiens), african clawed frog (Xenopus laevis), rainbow trout (Oncorhynchus mykiss), japanese medaka (Oryzias latipes), and zebrafish (Danio rerio). The ECOTOX2-FACTORIAL format uses HepG2, a human liver cell line, with measurements taken at 24 hours after chemical dosing in a 24-well plate. ATG_hPPARa_EcoTox2 is one of 29 assay components calculated in the ATG_EcoTox2 assay. It is designed to make measurements of mRNA induction, a form of inducible reporter, as detected with fluorescence intensity signals by Reverse transcription polymerase chain reaction (RT-PCR) and Capillary electrophoresis technology.The assay endpoint ATG_hPPARa_EcoTox2 was analyzed in the positive analysis fitting direction relative to DMSO as the negative control and baseline of activity. Using a type of inducible reporter, measures of mRNA for gain-of-signal activity can be used to understand the reporter gene at the transcription factor-level as they relate to the gene PPARa. Furthermore, this assay endpoint can be referred to as a primary readout, because this assay has produced multiple assay endpoints where this one serves a reporter gene function. To generalize the intended target to other relatable targets, this assay endpoint is annotated to the nuclear receptor intended target family, where the subfamily is non-steroidal.
Human liver HepG2 cells are transiently transfected with multiple reporter transcription units (MRTUs) in 6-well plates using FuGene 6 reagent (Roche; 3 ml FuGene/1 mg DNA). The MRTU constructs are regulated by a cis-regulating element (promoter). Each RTU expresses a GAL4-UAS that regulates the transcription of a nearby target reporter gene sequence. A major difference between the CIS and TRANS system is that in CIS activities of endogenous TFs are measured, whereas the TRANS assay evaluates changes in activities of exogenous, chimeric NR-Gal4 proteins. […] At the end of 24 hour incubation, total RNA was isolated using TriZol reagent (Invitrogen). The isolated RNA is then reverse-transcribed using oligo(dT) primer and Mo-MLV reverse transcriptase (Invitrogen) with DNAse I (Ambion) treatment for 30 min. The one-tenth of the produced cDNA was amplified by PCR using Taq DNA polymerase (Invitrogen) and two reporter sequence-specific primers. The PCR products were fluorescently labeled by primer extension with 6-arboxyfluorescein (6-FAM) 5'-labeled reporter sequence-specific primer (2 min at 95 C, 20 s at 68 C and 10 min at 72 C) and these products were digested with 5U of HpaI (New England Biolabs) for 2h at 37 C. The fragments were purified using Qiaquick PCR columns (Qiagen), analyzed on an ABI 3130xL genetic analyzer (Applied Biosystems) with peak positions identified by using a set of X-rhodamine (ROX)-labeled MapMarker1000 molecular weight standards (BioVentures). The raw capillary electrophoresis data was processed using Attagraph software (Attagene).

Q: Which outcome does the source give for `C[C@@H]1C[C@H]2[C@@H]3CCC4=CC(=O)C=C[C@]4(C)[C@@]3(F)[C@@H](O)C[C@]2(C)[C@@]1(O)C(=O)COP(=O)(O)O` here?
A: inactive

Q: `CC(C)(Oc1ccc(C2CC2(Cl)Cl)cc1)C(=O)O` (stereo not given) was tested. Which AC50 did it give?
A: 0.984 µM (active)

Q: For `CC(C)(Oc1ccc(Cl)cc1)C(=O)O`, which AC50 is on record?
A: 17.1 µM (active)

Q: For `C[C@]12C=CC(=O)C=C1CC[C@@H]1[C@@H]2C(=O)C[C@@]2(C)[C@H]1CC[C@]2(O)C(=O)CO`, which outcome is on record?
A: inactive

Q: How did the outcome turn out when `CC(c1cc2ccccc2s1)N(O)C(N)=O` (stereo not given) was run?
A: inactive
